Bioassay records: PubChem, National Center for Advancing Translational Sciences (NCATS)
Pf growth 96h: inhibits malaria parasite growth, 96 h. AID 504834. Potency, µM (highest dose often 28.7 µM), for inactives: at the top dose activity change, negative = inhibition, usual class: inhibitors. P. falciparum luciferase reporter growth, 96 h. 320,000 compounds, 6.9% hits; further: on the % scale 0 is the no-effect control and ±100 the full control effect
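Readout is luminescence from an integrated firefly luciferase in P. falciparum. Red cells, 2% hematocrit and 0.05% parasitemia final, were cultured with compound through two parasite generations (96 hours) at 37 C, 5% CO2.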
Pf growth 48h: P. falciparum growth inhibition at 48 hours (one generation). P. falciparum luciferase growth in erythrocytes, 48 h. Potency, µM (top dose mostly 28.7 µM), without a hit: at the highest dose activity change, negative = inhibition, actives largely listed as inhibitors. 310,000 compounds, 5.9% hits. AID 504832; further: on the % scale 0 is the no-effect control and ±100 the full control effect
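Compounds are pin-transferred into medium, infected erythrocytes (2% hematocrit, 0.1% parasitemia final) are added, and plates sit one parasite generation at 37 C in 5% CO2. Detection reagent is then added and luminescence measured.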
NS1 function inh: inhibitors of influenza NS1 protein function. Potency, µM (series often up to 46.1 µM), without a hit: at the highest dose activity, positive = more growth. 270,000 compounds, 0.4% hits; calls by dose curve; further: actives are rising curves; nearly all actives have a fitted effect of over 50% in size
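In this qHTS, NS1 from influenza A is expressed in budding yeast, where it slows growth. Cells are switched from glucose to 2% galactose medium (pH 6.0, -URA), treated with compound, and growth recovery is read at OD600.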
AMA1 RON2 block: AMA1-RON2 (P. falciparum) interaction inhibition; AlphaScreen AMA1-biotinylated RON2 peptide binding; Potency, µM (series often up to 58.2 µM), for inactives: top-dose activity change, negative = inhibition, actives largely listed as inhibitors; 360,000 compounds, 0.2% hits; AID 720542;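 further: 0% = vehicle wells and -100% = peptide control; nearly all actives have a fitted effect of over 45% in size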
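AMA1 (3D7) with his tag at 25 nM final met compounds first, then biotinylated RON2 peptide at 25 nM; detection used donor plus acceptor beads, 10 µg/mL apiece, read by AlphaScreen after 30 min at room temperature.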
HCV inh: inhibitors of hepatitis C virus infection; AID 651820; Potency, µM (titrated, usually from 41.8 µM), for the others: at the highest dose activity change, negative = inhibition, usual class: inhibitors; Huh7.5.1 HCVcc-Cre infection, luciferase reporter, 44 h; 340,000 compounds, 3.4% hits; further: on the % scale 0 is the no-effect control and ±100 the full control effect
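A cell-based infection assay in which seeded cells (1,000 per well) receive test compound after 4 h, are inoculated with HCVcc-Cre at approximately 0.5 moi, and are incubated 44 h before luminescence detection.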
SARS PLP yeast: SARS-CoV PLP inhibition in yeast | S. cerevisiae expressing SARS-CoV PLpro, growth rescue | Potency, µM (doses to about 32.9 µM), for the others: at the highest dose activity, positive = growth rescue, hits mostly activators | 330,000 compounds, 0.19% hits | AID 485353; calls by dose curve; further: 0% is about no effect; nearly all actives have a fitted effect of over 55% in size
Numbers without * were called inactive; i = inactive; ? = inconclusive; · = no result given; [ ] = dose if it differs, or a comment. Most compounds without a hit are left out; they make up all but 12% or so of the library. Unless noted, the call rests on the fitted dose curve; in most records, active means well fitted curve in the direction sought with a large enough effect; inconclusive means small, poorly fitted or top-dose-only effect, or another doubt; inactive means no such curve, though single readings can be large; an effect the other way counts as inactive or inconclusive. Potency means the concentration at half of the fitted maximal effect.

SMILES	Pf growth 96h	Pf growth 48h	NS1 function inh	AMA1 RON2 block	HCV inh	SARS PLP yeast
CC(OC(=O)CCN=C1NS(=O)(=O)c2ccccc21)C(=O)Nc1ccc(F)c(F)c1F (configuration not stated)	39%	-7%	·	6%	14%	4%
COCCn1cnc2c(c1=O)c1nc3ccccc3nc1n2/N=C/c1ccco1	48%	19%	1%	12%	9%	3%
COc1ccccc1C(=O)NNC(=O)c1cccc(O)c1	6.6µM*	163%	?	-4%	15%	-2%
Cc1ccc(NC(=O)c2nc[nH]c2C(=O)NCCCCCNC(=O)OC(C)(C)C)cc1	?	3.3µM*	·	109%	?	-9%
CSCCC(N=C(NS(=O)(=O)c1ccc(C)cc1)c1ccccc1)C(=O)O (configuration not stated)	27%	7%	-2%	3%	10%	-1%
O=C(COc1ccc(Br)cc1)Nc1cc(S(=O)(=O)N2CCCCC2)ccc1N1CCCCC1	1.9µM*	-12%	4%	6%	?	-3%
O=C(c1cccc(S(=O)(=O)N2CCc3ccccc32)c1)N1CCCC(C(F)(F)F)C1 (configuration not stated)	?	?	·	-4%	11µM*	2%
COc1ccc(N=Nc2nc(-c3ccccc3)c(-c3ccccc3)[nH]2)cc1	?	?	11%	?	?	-32%
Cc1cc(/C=N/NC(=O)c2ccncc2)c(C)n1-c1ccccc1	?	26%	-9%	63%	?	1%
COc1ccccc1N1CCN(C(=O)c2cccc(N3C(=O)NC4CC3(C)Oc3ccccc34)c2)CC1 (configuration not stated)	1%	12µM*	-7%	7%	-21%	-2%
O=C(OCC(=O)N1CCCc2ccccc21)c1cc(Br)ccc1O	?	51%	·	-18%	7%	-1%
COCCn1c(SCC(=O)N2CC(C)OC(C)C2)nc2c([nH]c3ccccc32)c1=O (configuration not stated)	?	?	6%	5%	21%	-1%
O=[N+]([O-])c1cc(Cl)c(Cl)c(Cl)c1Cl	?	25%	·	0%	45%	2%
C1CCCCCC(NCCN2CCNCC2)CCCCC1	?	?	0%	-5%	1.3µM*	-6%
CC1(C)O[C@@H]2[C@H](O1)[C@@H](CO)O[C@H]2n1ccc(=O)[nH]c1=O	36%	4%	·	6%	-9%	0%
Cc1nc2ccc(NS(=O)(=O)c3ccc(F)c(F)c3)cc2s1	5%	12%	·	28%	-11%	3%[6.58 µM]
C/C(=N\NC(=S)NCc1ccccc1)c1ccc(Cl)s1	?	?	·	0%	11µM*	-4%
CCc1nnc(SC(C)C(=O)Nc2nccs2)n1C (configuration not stated)	18%	3%	10%	1%	1%	3%
O=C(COc1coc(CN2CCN(c3ccccc3F)CC2)cc1=O)Nc1ccccc1	30%	15%	·	-12%	?	1%
Cc1ccn(C(=O)c2ccc(NC(=O)C3CC3)cc2)n1	-1%	42%	-8%	-1%	22%	0%
COc1ccc(CN2C(=O)c3ccccc3C2C(=O)NCCc2ccccc2)c(OC)c1 (configuration not stated)	8.3µM*	?	·	-6%	-7%	5%
Cc1ccnn1CC(=O)N/N=C/c1ccc([N+](=O)[O-])s1	7.4µM*	?	-3%	-7%	?	-2%
COc1ccccc1N1CCN(C(=O)CN(C)S(=O)(=O)c2ccc(C)cc2)CC1	·	·	·	6%	·	·
OC[C@@H]1CN(Cc2ccc(Cl)cc2)C[C@H](n2cnc3c(NC4CC4)ncnc32)O1	·	·	·	-7%	·	·
COC(=O)c1ccc(NC(=O)c2c(C(=O)Nc3ccccc3)sc3nc(C)cc(=O)n23)cc1	12µM*	7%	·	-2%	-1%	0%
SMILES	Pf growth 96h	Pf growth 48h	NS1 function inh	AMA1 RON2 block	HCV inh	SARS PLP yeast
Cc1cccc(NC(=O)c2sc3nc(N)c(C#N)cc3c2N)c1	?	?	12%	-10%[11.6 µM]	6%	24%
COc1cccc(-c2cc3nc4c(c(N5CCC6(CC5)OCCO6)n3n2)CCC4)c1	?	?	1%	7%	16µM*	0%
Cc1ccc(S(=O)(=O)N2CCC(CN3C(=O)c4cccc5cccc(c45)C3=O)CC2)cc1	?	?	?	-1%	?	1%
Cc1nc2c(ccc3nc(NC(=O)C(c4ccccc4)c4ccccc4)sc32)s1	10µM*	3.7µM*	10%	0%	10µM*	-17%
O=C(CSc1nncn1-c1ccccc1F)NC1CC1	·	·	·	-4%	4%	1%
CN1C(=O)CC(C(=O)Nc2ccccc2F)SC1=Nc1ccc2c(c1)OCO2 (configuration not stated)	27%	?	·	1%	1%	-2%
C=CCNC(=O)c1ccccc1NC(=O)c1ccc(Cl)c(S(=O)(=O)Nc2cc(C)ccc2C)c1	8.3µM*	?	-7%	-1%	13µM*	5%
Cc1ccccc1C(=O)N/N=C/c1ccc([N+](=O)[O-])s1	2.1µM*	·	-88%	4%	?	-49%
O=C(NC1=NCCS1)c1cccc(S(=O)(=O)N2CCOCC2)c1	-10%	-16%	·	1%	13%	2%
Cc1ccc2[nH]c(=O)c(CN(CCc3ccccc3)C(c3nnnn3Cc3ccco3)C(C)C)cc2c1 (configuration not stated)	?	3.3µM*	?	4%	-27%	-1%
Brc1ccc(-c2csc(NNC3=NCCCCC3)n2)cc1	?	10µM*	?	-4%	?	-20%
Nc1c(S(=O)(=O)c2cccc(Cl)c2)c2nc3ccccc3nc2n1/N=C/c1ccc(O)c(O)c1	-16%	7.4µM*	-38%	·	·	-2%
COc1ccc(C[C@H]2CN3C(=NC[C@@H]3Cc3ccccc3)N2CCNC(=O)c2ccc(C)c(Br)c2)cc1	5.2µM*	?	5%	-16%	?	1%
Cc1ccc(F)cc1NC(=O)c1sc2ncn(CC(=O)N3CCN(c4ccccn4)CC3)c(=O)c2c1C	15µM*	12%	6%	13%	15%	-3%
Cc1[nH]c(C)c(S(=O)(=O)Nc2cccc(Cl)c2C)c1C(=O)N1CCCCC1	-6%	-8%	-2%	-11%	20%	6%
